Source: PubChem BioAssay (NCI)
This is part of a sample that, as a whole, favours compounds with a hit. Of some 79,000 tested, about 15% had one in any assay. Values without a mark were called inactive. Activity calls are given as the source filed them. Cut-off read from the data, not from the text of the source: active = growth inhibition above about 70%; inactive = the rest.

How the values were obtained:
[1] = NCI Yeast Anticancer Drug Screen. Data for the rad50 strain (AID 155);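 note: 0% = growth of vehicle-only cultures of the same strain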; details: S. cerevisiae rad50 strain growth inhibition, hits give high values
In short: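 Readout: growth inhibition relative to vehicle-treated cultures. Compound exposure was carried out in a genetically defined yeast strain deficient in DNA damage repair.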

[2] = NCI Yeast Anticancer Drug Screen. Data for the mec2-1 strain (AID 157); details: S. cerevisiae mec2-1 strain, hits give high values
In short: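 Test agents were screened against the mec2-1 yeast strain, with defined DNA repair or cell cycle alteration. Growth was scored as inhibition against vehicle-only controls.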

[3] = NCI Yeast Anticancer Drug Screen. Data for the sgs1 mgt1 strain (AID 161);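 note: 0% = growth of cultures given vehicle only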; details: S. cerevisiae sgs1 mgt1 strain, hits give high values
In short: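 Read-out: growth inhibition vs vehicle controls. Cells: mutant yeast strain deficient in DNA damage repair.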

[4] = NCI Yeast Anticancer Drug Screen. Data for the cln2 rad14 strain (AID 165);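 note: 0% = growth equal to vehicle treated cultures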; details: S. cerevisiae cln2 rad14 strain, hits give high values
In short: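 Growth of compound-exposed yeast (cln2 rad14 genotype) measured and expressed as inhibition relative to vehicle.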

[5] = NCI Yeast Anticancer Drug Screen. Data for the bub3 strain (AID 167); details: S. cerevisiae bub3 mutant strain, hits give high values
In short: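 Readout: yeast growth inhibition, expressed relative to vehicle-only wells. The test organism is a mutant strain from a panel with lesions in DNA repair or checkpoint genes.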

[6] = NCI Yeast Anticancer Drug Screen. Data for the mlh1 rad18 strain (AID 175); details: S. cerevisiae mlh1 rad18 strain growth inhibition, hits give high values
In short: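 In this whole-cell yeast screen, a strain with altered DNA damage repair is challenged with compound, and its growth is measured against matched vehicle-treated controls.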

[7] = at 5.0 µM (retest, dose inferred, filed as 0.5)
[8] = at 50.0 µM (retest, dose inferred, filed as 5.0)

| SMILES | growth inhibition [1, 7] | growth inhibition [1, 8] | growth inhibition ([1]; at 50.0 µM) | growth inhibition [2, 7] | growth inhibition [2, 8] | growth inhibition ([2]; at 50.0 µM) | growth inhibition [3, 7] | growth inhibition [3, 8] | growth inhibition ([3]; at 50.0 µM) | growth inhibition [4, 7] | growth inhibition [4, 8] | growth inhibition ([4]; at 50.0 µM) | growth inhibition [5, 7] | growth inhibition [5, 8] | growth inhibition ([5]; at 50.0 µM) | growth inhibition [6, 7] | growth inhibition [6, 8] | growth inhibition ([6]; at 50.0 µM) |
| --- | --- | --- | --- | --- | --- | --- | --- | --- | --- | --- | --- | --- | --- | --- | --- | --- | --- | --- |
| CCCCCCN(CCCCCC)CCCCCC | 3% | -4% | 28.6% | -2% | -7% | 10.8% | 0% | -2% | 9.75% | -37% | -6% | 3.55% | 10% | 12% | 7.8% | -3% | 3% | 35.8% |
| CSC(=S)NN=C1CCCC1 | 66% | 97% (active) | 87.5% (active) | 57% | 98% (active) | 83.7% (active) | 61% | 97% (active) | 89.9% (active) | 49% | 98% (active) | 57.8% | 78% (active) | 98% (active) | 94.8% (active) | 58% | 97% (active) | 89.5% (active) |
| CSC(=S)N/N=C(C)/C=C/c1ccccc1 | 9% | 98% (active) | 98.2% (active) | 14% | 98% (active) | 98.5% (active) | 25% | 98% (active) | 97.7% (active) | -10% | 94% (active) | 97.8% (active) | 13% | 98% (active) | 97.4% (active) | 20% | 93% (active) | 95.3% (active) |
| C=CCOC(=O)OCCCO | 0% | -3% | 91.7% (active) | -1% | -1% | 99.2% (active) | 2% | -1% | 97.2% (active) | -5% | 2% | 95.8% (active) | -1% | -3% | 98.8% (active) | -1% | -1% | 95.5% (active) |
| CCCCN(CCCC)CCNc1ccc(NS(=O)(=O)c2ccccc2)c2sc3ccccc3c(=O)c12 | 43% | 96% (active) | 96.8% (active) | 21% | 95% (active) | 97.8% (active) | 54% | 96% (active) | 98.2% (active) | 31% | 96% (active) | 93.3% (active) | 32% | 94% (active) | 96.4% (active) | 96% (active) | 94% (active) | 95.3% (active) |
| Nc1ccc(S(=O)(=O)Nc2nc3ccccc3nc2N2CCCCC2)cc1 | 29% | 46% | 51.8% | 35% | 44% | 40.8% | 32% | 94% (active) | 64.7% | 36% | 91% (active) | 32.3% | 30% | 96% (active) | 76.4% (active) | 44% | 60% | 85.9% (active) |
| CN1CCN(CCn2c3c4ccccc4ccc3c3oc(=O)c4ccccc4c32)CC1 | 40% | 95% (active) | 38.5% | -13% | 97% (active) | 89.7% (active) | 28% | 96% (active) | 91.2% (active) | 22% | 92% (active) | 90.4% (active) | 19% | 97% (active) | 91.8% (active) | 13% | 97% (active) | 90.8% (active) |
| Clc1ccc(/C(=C/c2ccccc2)Cn2ccnc2)cc1 | 88% (active) | 93% (active) | 75.6% (active) | 64% | 86% (active) | 78.8% (active) | 86% (active) | 90% (active) | 75% (active) | 85% (active) | 83% (active) | 70.5% (active) | 70% (active) | 93% (active) | 81% (active) | 83% (active) | 90% (active) | 78.5% (active) |
| COc1cc(/C=C\C(=O)c2cccc(O)c(=O)c2)cc(OC)c1OC | -3% | 53% | 69.1% | 1% | 65% | 50.5% | 16% | 83% (active) | 63.5% | -15% | 50% | 5.6% | 2% | 67% | 65.5% | 7% | 89% (active) | 54.9% |
| O=C1c2ccccc2C(=O)c2sc(Nc3ccccc3C(F)(F)F)nc21 | 99% (active) | 96% (active) | 90.3% (active) | 100% (active) | 97% (active) | 92.1% (active) | 99% (active) | 96% (active) | 92.7% (active) | 94% (active) | 97% (active) | 90.5% (active) | 99% (active) | 97% (active) | 92.2% (active) | 99% (active) | 96% (active) | 88.5% (active) |
| COC12C=CC(CC1)C1=C2C(=O)c2nc(C)c(C)nc2C1=O (stereo not given) | -1% | 27% | 30.8% | 9% | 20% | 7.5% | -1% | 39% | 33.6% | 21% | 3% | 20.8% | 5% | 8% | 20.8% | 12% | 52% | 34.2% |
| C=CNC(=O)Oc1ccccc1 | -128% | -156% | -9.95% | -35% | -59% | 30.2% | -47% | -62% | 12.7% | -57% | -73% | 44% | -64% | -81% | -3% | -121% | -130% | 6.25% |
| O=C1C=CCCCC1(c1ccccc1)c1ccccc1 | 2% | 8% | 77.5% (active) | 0% | 14% | 70.3% (active) | 5% | 15% | 85.4% (active) | 9% | 4% | 19.9% | -3% | -6% | 52.2% | -3% | 12% | 73.6% (active) |
| Cc1nn(C)c2ccc3ccccc3c(=O)c12 | 9% | 66% | 88.5% (active) | -1% | 44% | 45% | 2% | 50% | 42.6% | 18% | 47% | 29.4% | -6% | 26% | 32.6% | 11% | 81% (active) | 76% (active) |
| CCOc1ccc2c(c1)[n+]([O-])c(-c1ccccc1)c(N)[n+]2[O-] | 23% | 98% (active) | 99.2% (active) | 28% | 99% (active) | 99.3% (active) | 27% | 99% (active) | 99.2% (active) | 37% | 98% (active) | 98.6% (active) | 69% | 99% (active) | 99.1% (active) | 66% | 98% (active) | 98.8% (active) |
| Cn1c(=O)ccc2cc(C(=O)c3ccccc3)ccc21 | 7% | 22% | 30.2% | -9% | 7% | 6.95% | -9% | -5% | 14.4% | 39% | 51% | 35.4% | -7% | 46% | 16.8% | 9% | 45% | 65.7% |
| CN(C)c1ccccc1[CH2][Ga]([Cl])[CH2]c1ccccc1N(C)C | 15% | 96% (active) | 88.9% (active) | -1% | 98% (active) | 92.6% (active) | 13% | 51% | 90.8% (active) | 16% | 98% (active) | 90.3% (active) | 9% | 97% (active) | 91.3% (active) | 26% | 98% (active) | 89.2% (active) |
| O=C(O)c1ccc(CSc2ccc(Cl)cc2)cc1 | -4% | 0% | 52% | -2% | 19% | 10.4% | 11% | 36% | 51.3% | -7% | -15% | 36.7% | -6% | 39% | 18.7% | 0% | 17% | 71.3% (active) |
| CCC(CC)C1(C(=O)OCCN(CC)CC)CCCCC1 | 1% | 48% | 72.5% (active) | -1% | 13% | 5.8% | -2% | 20% | 45% | 2% | 9% | 3.5% | -1% | 48% | 73% (active) | 4% | 32% | 43.2% |
| O=[N+]([O-])/C(Cl)=C(/C(Cl)=C(Cl)Cl)N1CCCCC1 | -3% | 16% | 28.6% | 8% | 25% | 11.7% | 14% | 27% | 34.1% | 13% | 22% | 1.5% | 22% | 34% | 23.6% | 2% | 27% | 43.1% |
